# Legend:
# Experiment in all cases: pooled miR-30 sensor sort-seq; sequence = guide strand
# Conditions in all cases: shRNA
# MTF2 = target: MTF2
# MTFP1 = target: MTFP1
# MTG1 = target: MTG1
# MTDH = target: MTDH
# MTX3 = target: MTX3
# MYO1D = target: MYO1D
# MYNN = target: MYNN
# MYO1A = target: MYO1A
# MYO1F = target: MYO1F
# Also: reference of the scale not given here.
sequence,measurement,setting,value
TTCCACAAGATACTGCACCTTT,sensor-assay potency score (higher = more potent),MTF2,0.329
TTATCTTTTTGATAGTGCCAAG,sensor-assay potency score (higher = more potent),MTF2,-1.55
TACTCTTCTTGACATATTGTAC,sensor-assay potency score (higher = more potent),MTF2,-0.653
TAGAGCTTGCGCAGGCTGGAGT,sensor-assay potency score (higher = more potent),MTFP1,-0.938
TATAGAACAAGGTAAATCCAAA,sensor-assay potency score (higher = more potent),MTF2,-1.04
TTCTCTTTTCGGTGGTAGCGGT,sensor-assay potency score (higher = more potent),MTG1,-0.857
ATGATTGAGTTGTAACTCCTGA,sensor-assay potency score (higher = more potent),MTF2,-0.17
TGTTGGGTAGAGCTTGCGCAGG,sensor-assay potency score (higher = more potent),MTFP1,-1.71
TAAAACAAGCCATCTGACCATC,sensor-assay potency score (higher = more potent),MTF2,-1.1
TCAGCCACACCACCGCCGCTGG,sensor-assay potency score (higher = more potent),MTFP1,-1.36
TTAGAAGTGAAGCTCTTTCTTC,sensor-assay potency score (higher = more potent),MTDH,-0.219
TTTGTCAATGGCATCCGCCAGC,sensor-assay potency score (higher = more potent),MTFP1,-0.615
TAGCTCAGCCACACCACCGCCG,sensor-assay potency score (higher = more potent),MTFP1,-0.967
TCATCCTTTACACAGTTGGTAA,sensor-assay potency score (higher = more potent),MTG1,-1.44
TAGGAGGTTGACATGAAGCAGG,sensor-assay potency score (higher = more potent),MTFP1,-1.07
TTCTTCTGTTCCTCGCTCCGGA,sensor-assay potency score (higher = more potent),MTDH,-0.0167
TTTTTTTCTATGCCATTGCTTA,sensor-assay potency score (higher = more potent),MTF2,-0.923
ATTTTGGACATCACAGCTCTGG,sensor-assay potency score (higher = more potent),MTG1,-0.514
TTTATCTTTTTGATAGTGCCAA,sensor-assay potency score (higher = more potent),MTF2,-0.334
TAACTTGAACATTTAGATGAGA,sensor-assay potency score (higher = more potent),MTDH,-0.76
TTGACATATTGTACAGACCATT,sensor-assay potency score (higher = more potent),MTF2,-1.28
TCCGCCAGCACGTAGGAGCTGG,sensor-assay potency score (higher = more potent),MTFP1,-1.34
TTTTGGTTTAGAGTCTTCCTTA,sensor-assay potency score (higher = more potent),MTX3,0.00174
TTGAGCACAGGATTTGAACTGT,sensor-assay potency score (higher = more potent),MYO1D,0.338
TTTGAGATAGTCAGCAGCCTGA,sensor-assay potency score (higher = more potent),MYNN,-0.243
TTAGTTTCTTGACAGCCTCTTT,sensor-assay potency score (higher = more potent),MYO1D,-0.583
TTGTCGAATCTCCTCCTCCGAG,sensor-assay potency score (higher = more potent),MYO1A,-0.993
TTCCTCTTGCTCTTCTTTCAGG,sensor-assay potency score (higher = more potent),MYO1A,-0.825
TAAATTTTTAATATCTGTGTAA,sensor-assay potency score (higher = more potent),MYNN,-0.492
TTTTTCTTCACCATGATGCATG,sensor-assay potency score (higher = more potent),MYNN,-0.931
TATAGTTGTAGGATGAAAGGGA,sensor-assay potency score (higher = more potent),MYO1D,0.615
TAAATCTTCTGTATGAGTGTGG,sensor-assay potency score (higher = more potent),MYO1A,0.504
TTGGCTTGTTTCTTGATCTTGG,sensor-assay potency score (higher = more potent),MYO1F,0.371
TTGTCTAAGACGTTTGTGGATG,sensor-assay potency score (higher = more potent),MYO1A,-0.839
TTAAGTAAGATGATCCTTGGAG,sensor-assay potency score (higher = more potent),MYO1D,0.286
TAGTCCACCTTTGTCCACGGTA,sensor-assay potency score (higher = more potent),MYO1A,-0.661
